The term inhibition denotes the drop in the measured response relative to a control, in per cent.

The values that follow come from PubChem BioAssay AID588354 (The Scripps Research Institute Molecular Screening Center, 2011).

The whole screen tested about 360,000 compounds, of which about 430 (0.12%) were called active. What follows is part of a selection rich in actives, with near analogues and random picks from the rest. Unmarked numbers belong to inactive results.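 How the source made its calls: active means inhibition above the campaign mean plus 3 SD, with each screening campaign given its own cutoff (cut at about 60% in these data); inactive means the rest.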

The assay deals with Nuclear receptor coactivator 1 (Homo sapiens) (UniProt Q15788). Description: NCOA1 GAL4-fusion reporter inhibition – cell-based, luminescence, primary screen (AID 588354).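 Further: 0% = DMSO treated cells and 100% = gossypol at 36 µM.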 The following applies: HEK293 GAL4-SRC1 luciferase reporter, at 3.6 µM, active compounds read high. For orientation: A reporter such as luciferase makes a cellular process visible.
Nuclear receptor coactivator 1 (Homo sapiens), sequence (Q15788 whole entry, looked up, the tested form may be a part): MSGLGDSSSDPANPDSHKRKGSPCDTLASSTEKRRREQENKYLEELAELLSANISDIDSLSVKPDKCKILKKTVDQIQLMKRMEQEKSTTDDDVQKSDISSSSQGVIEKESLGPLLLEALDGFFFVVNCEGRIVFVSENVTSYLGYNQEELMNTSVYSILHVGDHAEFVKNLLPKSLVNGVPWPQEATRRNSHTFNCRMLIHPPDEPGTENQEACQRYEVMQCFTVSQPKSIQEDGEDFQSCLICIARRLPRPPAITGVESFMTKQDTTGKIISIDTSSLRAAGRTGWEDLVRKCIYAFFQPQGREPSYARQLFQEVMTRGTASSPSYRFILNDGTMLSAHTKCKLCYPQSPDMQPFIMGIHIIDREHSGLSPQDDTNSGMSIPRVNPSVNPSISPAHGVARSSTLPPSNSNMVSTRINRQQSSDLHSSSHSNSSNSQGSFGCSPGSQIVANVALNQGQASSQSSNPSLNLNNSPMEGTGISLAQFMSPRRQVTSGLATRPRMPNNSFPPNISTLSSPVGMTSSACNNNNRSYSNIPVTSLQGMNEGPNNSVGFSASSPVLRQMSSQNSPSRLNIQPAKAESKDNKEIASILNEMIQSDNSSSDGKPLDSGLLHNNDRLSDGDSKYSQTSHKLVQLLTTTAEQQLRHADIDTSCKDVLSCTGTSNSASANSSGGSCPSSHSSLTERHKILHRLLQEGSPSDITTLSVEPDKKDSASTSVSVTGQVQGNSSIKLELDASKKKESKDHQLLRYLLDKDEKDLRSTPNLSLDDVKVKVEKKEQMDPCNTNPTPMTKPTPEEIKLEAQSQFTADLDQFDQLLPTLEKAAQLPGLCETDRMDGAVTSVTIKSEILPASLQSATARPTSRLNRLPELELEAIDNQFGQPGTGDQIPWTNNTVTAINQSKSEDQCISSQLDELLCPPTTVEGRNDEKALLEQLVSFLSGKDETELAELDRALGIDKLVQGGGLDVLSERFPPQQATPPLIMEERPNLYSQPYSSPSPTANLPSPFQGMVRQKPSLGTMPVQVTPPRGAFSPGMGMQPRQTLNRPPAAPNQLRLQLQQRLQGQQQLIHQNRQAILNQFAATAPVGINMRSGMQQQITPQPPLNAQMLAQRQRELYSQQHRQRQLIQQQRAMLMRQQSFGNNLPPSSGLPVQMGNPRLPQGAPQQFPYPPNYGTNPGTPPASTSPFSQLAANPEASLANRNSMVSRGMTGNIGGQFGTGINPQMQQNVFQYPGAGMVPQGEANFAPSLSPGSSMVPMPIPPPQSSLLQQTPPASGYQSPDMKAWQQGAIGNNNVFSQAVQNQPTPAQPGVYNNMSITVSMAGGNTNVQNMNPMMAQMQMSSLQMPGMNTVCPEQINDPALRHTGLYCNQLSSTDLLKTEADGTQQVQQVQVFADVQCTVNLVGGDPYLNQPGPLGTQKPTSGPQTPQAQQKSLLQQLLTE
With `O=C(Nc1cccc(Cc2ccccc2)c1)Nc1ccc2nc([C@@H]3O[C@H](CO)[C@@H](O)[C@H](O)[C@H]3O)[nH]c2c1`, the inhibition was -1.54%.

Turning to `CCOC(=O)NC(=O)CSc1nnc(SCCC(=O)O)s1`, the inhibition was -8.78%.

For the compound `COc1ccc(Cn2cccc(NC(=O)Nc3ccc(C#N)cc3)c2=O)cc1`, the inhibition is 13.7%.

Take `CN(Cc1cccs1)C(=O)CN1C(=O)c2ccccc2S1(=O)=O`: the inhibition was -19.1%.

With `CCCCCC(O)c1cccc(OCc2ccc3ccccc3n2)c1` (stereo unspecified), the inhibition is -17.6%.

On to `CCOc1ccc(-n2cnnn2)cc1S(=O)(=O)N1CCC(C)CC1C` (stereo unspecified), for which the inhibition is 4.05%.

In the case of `CCOC1=C2CN(S(=O)(=O)c3ccc(C)cc3)[C@H](c3cccs3)C[C@H]2[C@H]2C(=O)N(c3ccccc3)C(=O)[C@H]2C1`, the inhibition is 0.21%.

On to `CCn1c(C(C)C)n[nH]c1=S`, for which the inhibition was -20.3%.

Consider `CC(C)C[C@H](NC(=O)C1CCC(CNC(=O)[C@@H]2CCCN2C(=O)OC(C)(C)C)CC1)C(=O)O` (stereo partly specified), for which the inhibition is 16%.

Regarding `CCc1ccnc(NS(=O)(=O)c2ccc3c(c2)OCCO3)c1`, the inhibition was -6.15%.

On to `CCCCOC(=O)NCN1C(=O)C2C3C=CC(C3)C2C1=O` (stereo unspecified), for which the inhibition is 1%.

Consider `CCOC(=O)N1CCC(O)(c2cc(C)c(C)cc2C)CC1`, for which the inhibition was -15.8%.

For the compound `CC(C)(C)c1nc2ccccc2c(=O)n1N1C(=O)c2ccccc2C1=O`, the inhibition was 6.03%.

As for `COC(=O)Cc1[nH]n(-c2nc3ccccc3s2)c(=O)c1C(C)=Nc1ccc(OC)cc1`, the inhibition is 81.3% (active).

On to `C=CC[C@H](CC(=O)OC(C)(C)C)C(=O)OC[C@H]1CCCN1C(=O)[C@H](CC=C)CC(=O)N(CCO)Cc1ccccc1`, for which the inhibition was -0.47%.

In the case of `CC(=O)NC1C(Oc2ccc(C=O)cc2)OC(COC(C)=O)C(OC(C)=O)C1OC(C)=O` (stereo unspecified), the inhibition is -13.2%.

Take `O=C(Cc1ccccn1)c1ccc(O)cc1O`: the inhibition is -0.25%.

With `COC(=O)c1ccc(N2CCOCC2)c(NC(=O)c2ccc(Br)o2)c1`, the inhibition was 3.93%.

Regarding `O=C(c1ccc(F)c(S(=O)(=O)N2CCOCC2)c1)N(CCc1ccccc1)Cc1ccccc1`, the inhibition was -1.71%.

For `O=S(=O)(NCc1ccc2c(c1)OCO2)c1cccc2nsnc12`, the inhibition is -3.02%.

Consider `CSCCC(NC(=O)c1ccc(Cl)cc1Cl)C(=O)NNC(=O)c1csc(N2CCOCC2)n1` (stereo unspecified), for which the inhibition is -17%.

As to `CC(C)(C)NC(=O)C(c1ccco1)N(Cc1ccc2c(c1)OCO2)C(=O)Cn1nnc2ccccc21` (stereo unspecified), the inhibition is 11.9%.

For `CCSc1sc(CC)cc1C=O`, the inhibition was -14.9%.

`CN(C)S(=O)(=O)c1ccc(Oc2ccc(S(=O)(=O)N(C)C)cc2)cc1`: the inhibition is 21.5%.

`CCc1ccc(CN(C)C(=O)C2CCC(=O)N(Cc3cccc(OC)c3)C2)nc1` (stereo unspecified): the inhibition was 5.84%.

Regarding `CC(C)c1cccc(C(C)C)c1Nc1cn[nH]c1`, the inhibition is -5.74%.

In the case of `CCn1nc(C(=O)Nc2ccc(N3CCOCC3)cc2)c2ccccc2c1=O`, the inhibition was -1.53%.

In the case of `COc1ccc(N2CCN(C(=O)Cn3cnc4sc(C)c(S(=O)(=O)N5CCOCC5)c4c3=O)CC2)cc1`, the inhibition was 1.72%.

For `CC(C)Oc1ccc(/C=N/NC(=O)c2nnn(-c3nonc3N)c2CN(C)C2CCCCC2)cc1`, the inhibition is 7.06%.

With `CC(CCn1cccn1)NC(=O)CCc1nnc(CCc2ccccc2)o1` (stereo unspecified), the inhibition is 11.7%.

Regarding `CC(=O)c1cccc(NC(=O)N2CCCC2C(=O)NCCC(C)C)c1` (stereo unspecified), the inhibition is -16%.

Regarding `CCN(CC)C(=O)CSC1c2ccccc2C(=O)N1c1ccccc1` (stereo unspecified), the inhibition is -5.03%.

For the compound `COc1ccc2c(c1)N(C)/C(=C1/SC(=S)N(NC(C)=O)C1=O)S2`, the inhibition was -35.2%.

As for `CN(C)/C=C(/C(=O)c1ccccc1Cl)S(C)(=O)=O`, the inhibition is -22.7%.

As to `CCOc1ccccc1-n1c(SCC(=O)NCc2ccco2)nnc1-c1ccncc1`, the inhibition is 5.79%.

For `CCn1c(SCC(=O)N2CCCC2=O)nc2ccccc21`, the inhibition is 16.1%.

`OCCCNc1nccc(-c2cc(Nc3cccc(Cl)c3)ncn2)n1`: the inhibition is 73.6% (active).

Consider `CC(C)CN(C(=O)CSc1nncn1C)C1CCS(=O)(=O)C1` (stereo unspecified), for which the inhibition was 14%.

Consider `COc1ccc(CNC(=O)CN2C(=O)c3ccccc3S2(=O)=O)cc1`, for which the inhibition was 2.81%.

`CC1=C(C(=O)N(C)C)C(c2ccccc2OC(F)F)NC(=O)N1` (stereo unspecified): the inhibition is 4.69%.

Consider `O=C(Nc1cc2c3c(c1)C1CCCC1CN3CC1CCCC21)c1ccc([N+](=O)[O-])cc1` (stereo unspecified), for which the inhibition is -2.56%.

For `CC(C)CCNC(=O)C(C)N(C(=O)Cn1nnc(-c2ccc(F)cc2)n1)C1CCCC1` (stereo unspecified), the inhibition is 5.49%.

As to `CC1(C)CC(N2CCN(C(c3ccccc3)c3ccccc3)CC2)=CC(=[N+]2CCCCC2)C1`, the inhibition is 77% (active).

Take `Cc1cc(NCc2cccnc2)no1`: the inhibition is 25.1%.

Turning to `CC1(NC(=O)CCS(=O)(=O)c2ccc(Cl)cc2)CCS(=O)(=O)C1` (stereo unspecified), the inhibition is -3.53%.

`CCn1nc(NC(=O)c2ccco2)c2cc3ccc(C)cc3nc21`: the inhibition was 5.64%.

For `Cc1cc2c(cc1C)N(Cc1ccccc1)C1=NCCCN12`, the inhibition was 21.9%.

`Nc1nc(SCC(=O)N2CCN(S(=O)(=O)c3ccc(Cl)cc3)CC2)n[nH]1`: the inhibition was 9.56%.

With `Cc1cc(C)nc(-n2ncc3c2CC(c2ccc(C(C)C)cc2)CC3=O)n1` (stereo unspecified), the inhibition was -16.7%.

Consider `CC(=O)c1ccc(N2CCN(C(=O)CCNC(=O)Cn3ccc4ccccc4c3=O)CC2)cc1`, for which the inhibition is 3.75%.

With `Cc1nnc(C)c2c(C)n(N)c(C)c12`, the inhibition is 3.29%.

For the compound `CC(=O)NC1(c2ccc(F)cc2)CCN(C(=O)c2c(F)cccc2F)CC1`, the inhibition was -14.7%.

Consider `COCC1CCCN(Cc2nc(-c3ccc4c(c3)OCO4)no2)C1` (stereo unspecified), for which the inhibition was -70.5%.

For `CC(C)CCNC(=O)CCNS(=O)(=O)c1ccc(Cl)cc1`, the inhibition is -13%.

Regarding `CCOC(=O)c1ccccc1N1C(=O)C2Sc3[nH]c(=O)sc3C(/C=C/c3ccccc3)C2C1=O` (stereo unspecified), the inhibition is -1.18%.

`Cc1ccc(N2C(=O)CN=C2Nc2nc(C)cc(C)n2)cc1`: the inhibition was 0.5%.

With `CCCc1noc2c1/C(=N\O)CCC2`, the inhibition was 7.65%.

For `CN(c1ccc2nc3ccccc3c(=O)n2n1)C1CCCCC1`, the inhibition is 71.9% (active).

With `O=C(CCc1ccc(S(=O)(=O)N2CCOCC2)cc1)Nc1ccc2ccccc2c1`, the inhibition was -5.83%.

In the case of `FC(F)(F)c1nc(-c2ccccc2)ncc1-c1nnnn1-c1ccccc1`, the inhibition was 2.72%.

For `O=C(CN1C(=O)c2ccccc2S1(=O)=O)N1CCc2ccccc21`, the inhibition was 73% (active).

For the compound `Cc1oc(C(N)=O)cc1COc1ccc(C(N)=O)cc1`, the inhibition was 11.6%.

Consider `COc1ccc([C@H]2[C@H](C(C)=O)N3N=Cc4ccccc4C3C23C(=O)OC(C)(C)OC3=O)cc1` (stereo partly specified), for which the inhibition is -26.2%.

With `Cc1cc(C)c2c(c1)c(C)cc1nnc(SCC(=O)NCc3ccco3)n12`, the inhibition is -10.2%.

For `CCN(CC)C(=O)[C@H]1C[C@H](CC(=O)NCC23CC4CC(CC(C4)C2)C3)C(=O)N2CCc3c([nH]c4cc(CCC(=O)N(C)C)ccc34)[C@]12C`, the inhibition is 4.03%.

For `Cc1ccccc1-c1cc(C(=O)NCC2CC2)n(CC2CC(c3cccnc3)=NO2)n1` (stereo unspecified), the inhibition is 2.14%.

For the compound `CN(CCOc1ccc(Br)cc1)CC(=O)Nc1cccc(S(=O)(=O)NC2=NCCC2)c1`, the inhibition was -16.8%.

As for `CC12C(=O)N(n3cnnc3)C(=O)C1C1C=CC2C1` (stereo unspecified), the inhibition is -10.2%.

Consider `CCOc1cc(/C=N/NC(=O)c2c(C)nc3ccc(Cl)cn23)ccc1O`, for which the inhibition was 0.11%.

As for `O=C(O)c1n[nH]nc1-c1ccccc1`, the inhibition is 10.2%.

With `O=C(O)COCC(=O)NCc1csc2ccc(Cl)cc12`, the inhibition is 11.9%.

For `COc1ccc(C(=O)Nc2ccccc2C(=O)N/N=C/c2ccc(O)c(OC)c2)cc1`, the inhibition is 64.2% (active).

`O=C(COC(=O)C1CCN(S(=O)(=O)c2ccc3c(c2)OCCO3)CC1)Nc1ccccc1OC(F)F`: the inhibition is 6.03%.

With `Cc1ccsc1C(=O)OCC(=O)c1cc(C)n(CC2CCCO2)c1C` (stereo unspecified), the inhibition was 82.3% (active).

Regarding `Cc1ccsc1C(=O)OCC(=O)NCCc1ccccc1`, the inhibition is -29.4%.

Turning to `O=C(CCn1c(=S)[nH]c2cc3c(cc2c1=O)OCO3)NCc1ccc(Cl)cc1`, the inhibition was 10%.

For `CC1CCCC(C)N1/N=C/c1ccccc1OC(F)F` (stereo unspecified), the inhibition was -2.18%.

Consider `O=C(Nc1cc(-c2ccccc2)nn1-c1ccccc1F)c1ccc([N+](=O)[O-])cc1`, for which the inhibition is -16.9%.

With `Cc1ccc(C)c(OCc2cc(C(=O)N3CCN(c4cnccn4)CC3)no2)c1`, the inhibition was -12.1%.

As to `CCN(c1ccccc1)S(=O)(=O)c1ccc(OCC(=O)N2CCCC2)cc1`, the inhibition is -2.15%.

`COCCN(Cc1nc(-c2ccc(C(F)(F)F)cc2)no1)C(C)C`: the inhibition was -8.16%.

Consider `COc1ccc(CCN2C(=O)N(c3ccc(OC)cc3)C(=O)C2CC(=O)Nc2ccc(OC)cc2)cc1` (stereo unspecified), for which the inhibition is -12.4%.

With `CCOc1ccc(S(=O)(=O)N2CCN(C(=O)c3oc4ccccc4c3C)CC2)cc1`, the inhibition is -3.94%.

As to `COc1ccccc1C(=O)NC(=O)COC(=O)c1ccco1`, the inhibition is 3.45%.

Turning to `Cc1nc(-c2ccccc2)sc1-c1nc(-c2ccccc2)ncc1S(=O)(=O)c1ccccc1`, the inhibition was 7.02%.

For `c1cnc(NC2C3CC4CC(C3)CC2C4)nc1` (stereo unspecified), the inhibition was -13.6%.

`Clc1ccc(Cn2ncc3c(NCc4cccnc4)ncnc32)cc1`: the inhibition was -4.66%.

Turning to `C=CCN1C=C(C(=O)c2ccccc2)C(=O)CC1`, the inhibition is -2.55%.

Regarding `C=CCn1c(C)cc(C2=NNC(=NCC)SC2)c1C`, the inhibition is 87.5% (active).

In the case of `CN(C(=O)Nc1ccc(Cl)cc1)n1cnc2ccccc2c1=O`, the inhibition is -15.6%.

For the compound `CCOC(=O)c1cc(C(=O)Nc2ccc(S(=O)(=O)Nc3ccc(OC)cc3)cc2)nn1C`, the inhibition is 7.15%.
